Laboratory results taken from the supplement of paper PMC11732987, “Enantioselective OTUD7B fragment discovery through chemoproteomics screening and high-throughput optimisation” (Communications Chemistry, 2025).

Key:
Experiment in all cases: log2 ratio of Biotin-Ahx-Ub-VS probe labelling (fragment/DMSO); higher = less target engagement (more negative = stronger competition), active = hit call of the paper (q ≤ 0.05, log2 ratio ≤ -1)
Conditions in all cases: compound concentration: 200 uM; treatment time: 3 h
USP16 = USP16 (UniProt Q9Y5T5)
Outline: (§1)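 HEK293T lysate in Tris/CHAPS/IGEPAL buffer with protease inhibitors (495 µg per sample) was given fragment at 200 µM or vehicle for 3 h, in triplicate. It then received Biotin-Ahx-Ub-VS at 0.5 µM final for 1 h. Labelled DUBs were NeutrAvidin-enriched, digested with LysC and trypsin, and run by diaPASEF LC-MS/MS. Values are average log2 fragment/vehicle ratios by unpaired t-test on global-median-normalised Spectronaut quantities of proteins with ≥2 unique peptides.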

USP19 = molecular target: T1, USP19 (UniProt O94966)
T1 sequence (whole entry): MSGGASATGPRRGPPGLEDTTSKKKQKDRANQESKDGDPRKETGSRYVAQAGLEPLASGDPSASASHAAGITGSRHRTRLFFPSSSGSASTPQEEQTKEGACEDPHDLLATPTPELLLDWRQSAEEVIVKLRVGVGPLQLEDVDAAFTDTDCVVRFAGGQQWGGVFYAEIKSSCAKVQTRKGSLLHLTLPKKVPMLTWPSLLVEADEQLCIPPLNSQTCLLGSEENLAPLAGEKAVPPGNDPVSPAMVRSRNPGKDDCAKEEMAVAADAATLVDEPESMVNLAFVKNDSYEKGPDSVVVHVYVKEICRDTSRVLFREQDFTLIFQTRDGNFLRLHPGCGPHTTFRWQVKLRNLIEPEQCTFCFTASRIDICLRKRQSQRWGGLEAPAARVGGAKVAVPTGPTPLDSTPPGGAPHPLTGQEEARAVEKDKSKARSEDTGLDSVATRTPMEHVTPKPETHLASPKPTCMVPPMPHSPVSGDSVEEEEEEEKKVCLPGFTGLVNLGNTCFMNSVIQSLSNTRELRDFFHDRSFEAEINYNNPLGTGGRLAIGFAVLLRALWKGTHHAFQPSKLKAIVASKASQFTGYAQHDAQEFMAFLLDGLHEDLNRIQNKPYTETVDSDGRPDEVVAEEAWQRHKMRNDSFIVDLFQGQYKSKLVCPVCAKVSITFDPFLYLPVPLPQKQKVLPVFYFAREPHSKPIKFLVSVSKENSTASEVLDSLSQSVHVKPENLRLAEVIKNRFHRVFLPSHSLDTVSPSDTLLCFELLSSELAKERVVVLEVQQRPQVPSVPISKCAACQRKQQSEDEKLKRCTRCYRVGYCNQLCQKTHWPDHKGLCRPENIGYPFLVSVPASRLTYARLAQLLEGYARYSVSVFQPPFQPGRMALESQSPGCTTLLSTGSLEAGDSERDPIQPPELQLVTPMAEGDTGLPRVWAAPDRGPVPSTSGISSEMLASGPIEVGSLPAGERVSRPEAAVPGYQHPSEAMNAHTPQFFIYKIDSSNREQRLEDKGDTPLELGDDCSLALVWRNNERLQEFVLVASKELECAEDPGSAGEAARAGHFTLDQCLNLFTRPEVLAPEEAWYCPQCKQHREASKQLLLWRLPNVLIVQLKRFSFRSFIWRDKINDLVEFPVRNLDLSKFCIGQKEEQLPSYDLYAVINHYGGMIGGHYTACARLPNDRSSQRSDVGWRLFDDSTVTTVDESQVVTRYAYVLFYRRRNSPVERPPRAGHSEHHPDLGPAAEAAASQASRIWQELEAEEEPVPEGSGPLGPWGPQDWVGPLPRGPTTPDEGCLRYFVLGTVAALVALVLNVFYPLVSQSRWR
Outline: as §1

USP24 = USP24 (UniProt Q9UPU5)
Outline: as §1

USP25 = molecular target: T2, USP25 (UniProt Q9UHP3)
T2 sequence (whole entry): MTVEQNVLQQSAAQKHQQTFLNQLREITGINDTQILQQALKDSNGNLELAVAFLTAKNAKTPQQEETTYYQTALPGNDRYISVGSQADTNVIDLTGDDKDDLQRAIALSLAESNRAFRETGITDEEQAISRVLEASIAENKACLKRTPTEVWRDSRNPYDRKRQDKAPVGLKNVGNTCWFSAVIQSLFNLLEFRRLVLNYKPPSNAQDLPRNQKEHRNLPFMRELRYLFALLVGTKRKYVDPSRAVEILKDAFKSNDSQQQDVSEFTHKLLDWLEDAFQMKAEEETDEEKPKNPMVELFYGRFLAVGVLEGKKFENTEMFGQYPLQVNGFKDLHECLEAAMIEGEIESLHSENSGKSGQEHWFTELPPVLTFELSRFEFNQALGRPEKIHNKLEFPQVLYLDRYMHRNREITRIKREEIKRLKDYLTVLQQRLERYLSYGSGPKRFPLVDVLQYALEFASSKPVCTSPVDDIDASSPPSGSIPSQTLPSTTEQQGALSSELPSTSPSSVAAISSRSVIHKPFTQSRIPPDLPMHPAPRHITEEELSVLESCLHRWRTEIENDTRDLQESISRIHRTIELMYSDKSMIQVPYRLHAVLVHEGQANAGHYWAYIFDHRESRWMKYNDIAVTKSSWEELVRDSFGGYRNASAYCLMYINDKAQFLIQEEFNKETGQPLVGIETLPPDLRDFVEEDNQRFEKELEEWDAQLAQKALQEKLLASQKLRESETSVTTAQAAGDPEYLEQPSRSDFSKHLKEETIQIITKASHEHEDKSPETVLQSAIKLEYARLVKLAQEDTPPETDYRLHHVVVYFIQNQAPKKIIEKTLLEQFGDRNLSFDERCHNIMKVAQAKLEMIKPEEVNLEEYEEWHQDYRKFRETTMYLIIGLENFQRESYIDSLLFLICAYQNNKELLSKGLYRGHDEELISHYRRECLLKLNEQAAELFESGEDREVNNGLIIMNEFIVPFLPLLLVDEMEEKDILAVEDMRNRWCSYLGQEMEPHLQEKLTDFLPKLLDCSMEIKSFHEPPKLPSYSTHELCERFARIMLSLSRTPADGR
Outline: as §1

USP28 = molecular target: T3, USP28 (UniProt Q96RU2)
T3 sequence (whole entry): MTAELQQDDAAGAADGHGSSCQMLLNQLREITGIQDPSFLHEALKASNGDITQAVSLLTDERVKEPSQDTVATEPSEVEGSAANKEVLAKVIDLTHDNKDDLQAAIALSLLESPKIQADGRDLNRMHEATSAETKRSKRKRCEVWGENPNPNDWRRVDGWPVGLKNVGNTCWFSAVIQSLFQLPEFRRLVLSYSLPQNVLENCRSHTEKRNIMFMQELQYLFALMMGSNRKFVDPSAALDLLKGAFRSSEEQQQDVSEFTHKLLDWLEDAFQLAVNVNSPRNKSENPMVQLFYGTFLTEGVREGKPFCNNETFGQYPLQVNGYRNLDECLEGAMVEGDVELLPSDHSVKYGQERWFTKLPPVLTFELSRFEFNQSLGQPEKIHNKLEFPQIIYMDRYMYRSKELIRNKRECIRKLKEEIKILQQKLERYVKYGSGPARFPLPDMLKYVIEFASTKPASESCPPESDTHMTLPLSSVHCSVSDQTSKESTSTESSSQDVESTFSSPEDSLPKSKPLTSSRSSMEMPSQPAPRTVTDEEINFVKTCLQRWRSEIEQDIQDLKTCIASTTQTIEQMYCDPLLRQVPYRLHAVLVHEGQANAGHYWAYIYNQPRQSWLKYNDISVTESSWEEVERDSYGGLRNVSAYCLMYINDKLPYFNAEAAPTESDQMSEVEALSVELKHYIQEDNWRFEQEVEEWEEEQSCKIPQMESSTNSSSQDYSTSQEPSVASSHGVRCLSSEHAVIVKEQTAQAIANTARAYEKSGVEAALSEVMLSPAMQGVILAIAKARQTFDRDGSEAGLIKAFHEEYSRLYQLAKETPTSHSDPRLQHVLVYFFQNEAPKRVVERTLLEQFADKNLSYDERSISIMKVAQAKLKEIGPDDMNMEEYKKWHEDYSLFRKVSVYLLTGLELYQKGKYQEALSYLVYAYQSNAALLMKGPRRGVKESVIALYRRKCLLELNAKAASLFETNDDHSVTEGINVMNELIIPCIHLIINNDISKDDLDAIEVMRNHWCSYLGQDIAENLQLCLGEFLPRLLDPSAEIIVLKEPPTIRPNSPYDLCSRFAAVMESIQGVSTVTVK
Outline: as §1

Measured: log2 ratio of Biotin-Ahx-Ub-VS probe labelling

USP16, sequence (Q9Y5T5 whole entry, looked up, the tested form may be a part): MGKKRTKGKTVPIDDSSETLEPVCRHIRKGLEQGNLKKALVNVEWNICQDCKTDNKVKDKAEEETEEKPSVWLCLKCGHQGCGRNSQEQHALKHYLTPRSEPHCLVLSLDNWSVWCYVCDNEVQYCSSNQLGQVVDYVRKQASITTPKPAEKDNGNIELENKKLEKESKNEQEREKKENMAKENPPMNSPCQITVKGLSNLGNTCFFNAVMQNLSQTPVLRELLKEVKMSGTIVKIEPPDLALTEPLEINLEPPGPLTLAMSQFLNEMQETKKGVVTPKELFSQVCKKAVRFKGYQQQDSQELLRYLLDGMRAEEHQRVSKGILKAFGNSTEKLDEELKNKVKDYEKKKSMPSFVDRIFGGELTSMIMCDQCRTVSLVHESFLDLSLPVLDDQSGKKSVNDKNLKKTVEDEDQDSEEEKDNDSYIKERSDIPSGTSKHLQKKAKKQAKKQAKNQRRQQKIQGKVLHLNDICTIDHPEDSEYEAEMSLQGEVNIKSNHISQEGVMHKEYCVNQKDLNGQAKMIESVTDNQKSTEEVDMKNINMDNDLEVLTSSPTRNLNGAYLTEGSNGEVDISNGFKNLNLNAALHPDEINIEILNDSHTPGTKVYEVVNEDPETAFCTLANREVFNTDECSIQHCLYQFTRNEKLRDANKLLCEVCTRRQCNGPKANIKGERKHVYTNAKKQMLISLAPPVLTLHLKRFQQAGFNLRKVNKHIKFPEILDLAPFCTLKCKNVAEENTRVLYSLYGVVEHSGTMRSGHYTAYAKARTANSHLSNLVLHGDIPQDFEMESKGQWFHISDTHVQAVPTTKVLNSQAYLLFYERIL
USP24, sequence (Q9UPU5 whole entry): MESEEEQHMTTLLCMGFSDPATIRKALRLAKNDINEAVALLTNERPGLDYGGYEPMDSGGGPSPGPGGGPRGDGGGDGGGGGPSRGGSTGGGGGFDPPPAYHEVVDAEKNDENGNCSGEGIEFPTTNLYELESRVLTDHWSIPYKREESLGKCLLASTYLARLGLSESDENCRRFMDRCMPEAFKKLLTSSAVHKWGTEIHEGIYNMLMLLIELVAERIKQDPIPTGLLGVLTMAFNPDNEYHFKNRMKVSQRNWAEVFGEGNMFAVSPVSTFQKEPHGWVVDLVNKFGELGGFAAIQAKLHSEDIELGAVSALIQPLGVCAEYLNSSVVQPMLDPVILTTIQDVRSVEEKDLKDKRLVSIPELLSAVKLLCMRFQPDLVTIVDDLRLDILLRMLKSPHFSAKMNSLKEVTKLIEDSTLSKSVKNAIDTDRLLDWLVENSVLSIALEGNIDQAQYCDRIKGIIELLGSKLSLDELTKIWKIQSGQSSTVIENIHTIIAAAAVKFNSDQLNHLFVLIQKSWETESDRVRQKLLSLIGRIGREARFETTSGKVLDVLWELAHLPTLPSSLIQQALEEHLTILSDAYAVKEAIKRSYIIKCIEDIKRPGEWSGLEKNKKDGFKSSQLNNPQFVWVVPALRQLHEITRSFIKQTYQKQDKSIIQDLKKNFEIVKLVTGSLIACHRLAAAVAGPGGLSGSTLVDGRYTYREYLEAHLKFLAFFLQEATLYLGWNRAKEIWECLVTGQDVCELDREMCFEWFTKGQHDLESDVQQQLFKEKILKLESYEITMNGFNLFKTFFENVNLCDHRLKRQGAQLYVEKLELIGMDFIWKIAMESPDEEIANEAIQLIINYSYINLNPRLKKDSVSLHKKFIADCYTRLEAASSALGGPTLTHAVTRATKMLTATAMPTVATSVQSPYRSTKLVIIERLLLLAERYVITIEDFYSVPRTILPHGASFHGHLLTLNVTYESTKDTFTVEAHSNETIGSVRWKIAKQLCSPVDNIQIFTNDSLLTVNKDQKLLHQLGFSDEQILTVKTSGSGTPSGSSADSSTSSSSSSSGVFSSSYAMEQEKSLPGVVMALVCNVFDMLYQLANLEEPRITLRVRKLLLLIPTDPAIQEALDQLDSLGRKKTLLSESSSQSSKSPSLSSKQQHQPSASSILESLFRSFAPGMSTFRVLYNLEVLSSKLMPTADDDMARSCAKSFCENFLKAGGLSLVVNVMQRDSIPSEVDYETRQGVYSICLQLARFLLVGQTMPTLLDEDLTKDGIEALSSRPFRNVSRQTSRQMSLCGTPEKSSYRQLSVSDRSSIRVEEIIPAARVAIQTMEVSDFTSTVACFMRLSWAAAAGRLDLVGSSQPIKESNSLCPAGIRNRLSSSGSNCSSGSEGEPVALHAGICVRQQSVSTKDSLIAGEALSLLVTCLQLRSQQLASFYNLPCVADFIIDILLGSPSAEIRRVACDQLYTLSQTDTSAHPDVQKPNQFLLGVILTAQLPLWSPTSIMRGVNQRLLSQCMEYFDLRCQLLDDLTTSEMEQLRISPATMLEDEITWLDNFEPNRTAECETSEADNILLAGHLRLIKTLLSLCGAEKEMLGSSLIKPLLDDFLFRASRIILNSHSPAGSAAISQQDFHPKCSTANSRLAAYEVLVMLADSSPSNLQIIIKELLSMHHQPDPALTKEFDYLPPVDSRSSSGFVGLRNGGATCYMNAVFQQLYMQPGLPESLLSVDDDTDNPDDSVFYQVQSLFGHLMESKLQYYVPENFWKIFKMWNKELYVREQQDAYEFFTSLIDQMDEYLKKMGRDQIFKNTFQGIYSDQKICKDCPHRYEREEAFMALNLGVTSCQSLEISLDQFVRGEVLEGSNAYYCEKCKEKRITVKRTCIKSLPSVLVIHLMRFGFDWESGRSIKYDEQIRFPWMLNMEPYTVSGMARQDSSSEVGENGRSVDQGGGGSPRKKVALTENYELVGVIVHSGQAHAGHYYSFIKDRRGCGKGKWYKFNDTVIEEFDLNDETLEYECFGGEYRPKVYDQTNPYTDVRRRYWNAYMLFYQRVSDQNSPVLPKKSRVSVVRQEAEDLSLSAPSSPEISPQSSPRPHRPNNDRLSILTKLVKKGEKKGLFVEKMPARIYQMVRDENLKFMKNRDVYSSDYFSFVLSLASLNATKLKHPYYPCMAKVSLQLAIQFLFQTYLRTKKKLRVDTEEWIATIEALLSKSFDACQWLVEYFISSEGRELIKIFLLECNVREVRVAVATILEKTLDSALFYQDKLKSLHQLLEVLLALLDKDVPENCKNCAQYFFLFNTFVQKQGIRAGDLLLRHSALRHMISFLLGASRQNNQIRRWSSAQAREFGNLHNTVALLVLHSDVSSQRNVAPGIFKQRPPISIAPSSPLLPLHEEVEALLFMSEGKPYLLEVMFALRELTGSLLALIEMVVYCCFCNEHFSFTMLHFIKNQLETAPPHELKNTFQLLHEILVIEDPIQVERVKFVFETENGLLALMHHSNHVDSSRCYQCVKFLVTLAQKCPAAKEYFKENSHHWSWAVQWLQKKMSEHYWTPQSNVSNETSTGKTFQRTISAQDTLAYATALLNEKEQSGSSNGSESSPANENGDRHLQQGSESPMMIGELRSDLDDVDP

Cc1ccc(N2CCC(NC(=O)CCl)C2=O)cc1 (stereo not given)
inactive: USP16 -0.702 | USP19 0.0818 | USP24 0.141 | USP25 0.0471 | USP28 -0.0346
